These results are taken from PubChem BioAssay (NCATS).

Results filed as inconclusive are left out. Entries that show only a call come without a potency. Activity calls are given as the source filed them. Calls come from the whole dose curve; as a rule, active = well fitted inhibition curve with a large enough effect; inconclusive = small, poorly fitted or top-dose-only effect; inactive = flat fitted curve, though single readings scatter.

Chain of Glutathione peroxidase 1 (Homo sapiens) (P07203 whole entry, looked up): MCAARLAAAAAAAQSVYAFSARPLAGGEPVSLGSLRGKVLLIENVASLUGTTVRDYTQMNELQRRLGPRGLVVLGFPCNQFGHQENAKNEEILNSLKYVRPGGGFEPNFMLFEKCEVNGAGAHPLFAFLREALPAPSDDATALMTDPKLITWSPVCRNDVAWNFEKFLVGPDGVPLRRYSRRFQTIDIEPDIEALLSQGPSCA

The experiment concerns the target Glutathione peroxidase 1 (Homo sapiens) (UniProt P07203). Put plainly: Primary qHTS Assay for Inhibitors of Recombinant Selenoprotein Glutathione Peroxidase 1 (GPX1) (AID 1845191). Note: nearly all actives have a fitted effect of over 65% in size. Particulars: recombinant GPX1, GR-coupled NADPH fluorescence, 15 min; series mostly up to 48.8 µM. From the text: Assay Provider: Elias S.J. Arner MD PhD.
Department of Medical Biochemistry and Biophysics
Karolinska Institutet, Solna, Stockholm, Sweden
Selenoprotein glutathione peroxidases (GPX), like the ubiquitously expressed GPX1 and the ferroptosis modulator GPX4, enact their antioxidant activities by reducing hydroperoxides using glutathione. […] GPX1 and GPX4 inhibitors have thus shown promise as anti-cancer agents. Existing inhibitors are often promiscuous, or modulate GPX activity only indirectly, so novel direct inhibitors identified through screening against GPX1 and GPX4 could be valuable. Here, we developed optimized glutathione reductase (GR)-coupled GPX assays for the biochemical high-throughput screen (HTS) of almost 12,000 compounds with known mechanisms of action. Initial hits were triaged using a GR counter-screen, assessed for isoform specificity using a separate GPX2 assay, and were assessed for general selenocysteine-targeting activity using a thioredoxin reductase (TXNRD1) assay. With this suite of assays, we identified novel GPX1/GPX2- and GPX4-specific inhibitors and can here present a validated pipeline for future discovery research for selenoprotein-targeting agents.
SEQUENCE No. (e.g., 1, 2, 3, etc.); […] (e.g., Cells, Incubation, Reagent, etc.); VALUE; DESCRIPTION.
1; Reagent 1; 3 uL; GPx1 enzyme or no enzyme control in 1536-well, black, solid Greiner assay plate.
2; Compound; 25 nL; Kalypsis pin tool (Wako USA) equipped with a 1536-well pin head.
3; Incubation; 30 min; room temperature.
4; Reagent 2; 1 uL; 10 nM GPX1, 1 mM GSH, 0.5 mM CHP, 0.5 mM NADPH, 100 nM GR, 0.01% BSA substrate
5; Detection; Fluorescence; ViewLux microplate reader, excitation 340 nm and emission 450 nm.
6; Incubation; 15 min; room temperature.
7; Detection; Fluorescence; ViewLux microplate reader, excitation 340 nm and emission 450 nm.
NOTES (numbers refer to Sequence numbers above)
1. 3 uL of 16.66 nM GPX1 and 0.016% BSA in assay buffer (50 mM Tris-HCl, 2 mM EDTA (pH 7.5), 150 mM NaCl) was added to columns 3-48 of 1536-well assay plates using a BioRAPTR Flying Reagent Dispenser (Let's Go Robotics (LGR), Carlsbad, CA). A no-enzyme control (0.01% BSA in TES assay buffer) was added to columns 1-2.
2. 25 nL of test compounds and DMSO controls were added to each well with a pin tool (Kalypsys).
3. The assay plates were incubated for 30 minutes at room temperature.
4. 1 uL of master mix (500 nM glutathione reductase (GR), 5 mM reduced glutathione (GSH), 2.5 mM NADPH in assay buffer) was added. 1 uL of cumene hydroperoxide (CHP) ([2.5 mM] in 50% EtOH) was then added within 5 minutes to initiate the reaction. Final concentrations were: 10 nM GPX1, 1 mM GSH, 0.5 mM CHP, 0.5 mM NADPH, 100 nM GR, 0.01% BSA.
5. Initial fluorescence readout (t=0) at 340/450 nm was measured using a ViewLux multimodal detector (PerkinElmer, Waltham, MA).
7. Endpoint fluorescence readout (t=15) at 340/450 nm was measured 15 min after room temperature incubation.
(In qHTS, concentration-response curves come from the screen itself.)
For the molecule `C[C@@H]1O[C@@H](O[C@H]2[C@@H](OC(=O)[C@]34CCC(C)(C)CC3C3=CCC5[C@@]6(C)C[C@H](O)[C@H](O[C@@H]7O[C@H](CO)[C@@H](O)[C@H](O)[C@H]7O[C@@H]7OC[C@@H](O)[C@H](O)[C@H]7O)[C@@](C)(C(=O)O)C6CC[C@@]5(C)[C@]3(C)CC4)OC[C@H](O)[C@@H]2O)[C@H](O)[C@H](O)[C@H]1O[C@@H]1OC[C@@H](O)[C@H](O)[C@H]1O` (stereo not given in full), the outcome is “inactive [at 9.52 µM]”.

Take `O=C(COc1ccc(C(=O)c2ccccc2)cc1)NC1CCN(Cc2ccccc2)CC1`: the Potency entry is “inactive”. For `C/C(=C\CCC(C)C1=CCC2(C)OC3=C(CC12)C(=O)C(O)CC3)CO` (stereo not given), the Potency entry is “inactive”. The same measure, in the same setting: as for `CCN(CC)C(=O)C(c1ccccc1)N1CCN(c2ccc(NC(=O)c3ccccc3-c3cccnc3)cc2F)CC1` (stereo not given), the entry is “inactive”; as for `COc1ccc(CCc2nc3cc(-c4c(C)noc4C)ccc3n2CC(C)N2CCOCC2)cc1Cl` (stereo not given), “inactive”; as for `Cc1cccc(N2CCN(C(=O)c3cc(S(=O)(=O)N(C)C)ccc3N3CCCC3)CC2)c1C`, “inactive”. Take `CNc1ccc([N+](=O)[O-])c(Nc2ccc3[nH]ncc3c2)n1`: the Potency result is “inactive”. Same read-out and setting: then `O=C(OC1CN2CCC1CC2)N1CCc2ccccc2C1c1ccccc1` (stereo not given), with “inactive”. Still for that read-out and setting: then `C=C1C(=O)O[C@H]2CC(=C)[C@H]3CC[C@@](C)(O)[C@@H]3CC12` (stereo not given in full), with “inactive”; and `C#CCNCc1cc2cc(OCc3ccccc3)ccc2[nH]1`, with “inactive”; and `COc1cc(-c2cn(C3CCc4c(F)cccc4N(CC(F)(F)F)C3=O)nn2)ccc1-n1cnc(C)c1` (stereo not given), with “inactive”. On the same count and under the same terms, as for `CC(C)(Cc1nc(-c2ccc(O)cn2)no1)C(=O)NC1=C(C(=O)O)CCCC1`, the entry is “inactive”; as for `Cc1cccc(-c2[nH]ncc2-c2ccnc3ccccc23)n1`, “inactive”; as for `Cc1cc(C)c2c(c1)C(N(Cc1cc(C(F)(F)F)cc(C(F)(F)F)c1)c1nnn(C)n1)CCCN2CC1CCC(C(=O)O)CC1` (stereo not given), “inactive”. On to `COc1ccc([C@H]2OC[C@H]3O[C@@H](O[C@H]4[C@@H]2NC[C@@H]4O)[C@H](O)[C@H]3O)cc1`, for which the Potency result was “inactive”.

In the case of `CC(=O)O[C@H]1CC[C@]2(C)[C@H]3CC[C@]4(C)Oc5oc(C)cc(=O)c5C[C@H]4[C@]3(C)CC[C@H]2C1(C)C`, the Potency entry was “inactive”. The same measure, in the same setting: then `C/C=C(/C)C(=O)OC1C=C2C3C(C)C(C)C(OC(=O)C(C)C(C)O)CC3(C)CCC2(C)C2(C)CC(OC(C)=O)C3C(C)(C)C(O)C(=O)CC3(C)C12` (stereo not given), with “inactive”; and `CCOC(=O)[C@@]1(CCCCCCOc2ccc(Cl)cc2)CO1`, with “inactive”. Still for that read-out and setting: then `COC(=O)c1cc2c(C(F)(F)F)cc(-c3ccccc3)cc2n1O`, with “inactive”; and `CC(=O)O[C@H]1[C@H](O)C[C@@]2(C)C(CC[C@]3(C)C2CC=C2C4CC(C)(C)CC[C@]4(C(=O)O)CC[C@]23C)C1(C)C` (stereo not given in full), with “inactive”. On to `O=P(O)(O)OC(Cn1cncn1)(Cn1cncn1)c1ccc(F)cc1F`, for which the Potency result was “inactive”. As to `Nc1nc(OCc2cc(Br)cs2)c2[nH]cnc2n1`, the Potency result was “inactive”. As for `CCN(CCNC(=O)Nc1ccccc1Br)c1cccc(C)c1`, the Potency result is “inactive”. On to `CC(C)S(=O)(=O)NC[C@H](C)c1ccc(-c2ccc(CCNS(C)(=O)=O)cc2)cc1`, for which the Potency entry is “inactive”. Still for that read-out and setting: as for `CCn1c(=O)c(-c2ccc(-c3cncs3)cc2Cl)cc2cnc(Nc3ccc(N4CCN(C)CC4)cc3)nc21`, the entry is “inactive”; as for `C/C=C(\C)C(=O)O[C@H]1C=CC(=O)O[C@H]1/C=C/[C@@H](O)[C@H](C)O`, “inactive”; as for `CC(=O)O[C@H]1C[C@@](O)(C(C)C)[C@@H]2[C@@H](OC(=O)c3ccc(O)cc3)CC(C)=CC[C@@]12C`, “inactive”. The same measure, in the same setting: as for `COc1ccc(CNCC(O)COc2ccc3[nH]c(=O)ccc3c2)cc1OC` (stereo not given), the entry is “inactive”; as for `CC1CCCC(O)CCC/C=C/c2cc(OS(=O)(=O)O)cc(O)c2C(=O)O1` (stereo not given), “inactive”. Still for that read-out and setting: as for `O=c1[nH]c2ccccc2n1CCN1CCN(c2cccc(C(F)(F)F)c2)CC1`, the entry is “inactive”. Turning to `COC1CC/C=C(\C)C(=O)Nc2cc(O)cc(c2)CC(C)CC(OC)C(O)C(C)/C=C(\C)C1OC(N)=O` (stereo not given), the Potency entry was “inactive”. Same read-out and setting: as for `COc1cc(NC(=O)c2cc(C3CC3)on2)c(OC)cc1Cl`, the entry is “inactive”. Same read-out and setting: as for `CC(=O)OC[C@]12[C@H](OC(C)=O)[C@H](OC(=O)c3ccccc3)[C@@H]3[C@@H](OC(C)=O)[C@]1(OC3(C)C)[C@H](C)C[C@H](OC(C)=O)[C@@H]2OC(=O)c1ccccc1`, the entry is “inactive”.

For the molecule `CC1(C)CC[C@]2(C(=O)O)CC[C@]3(C)C(=CCC4[C@@]5(C)C[C@@H](O)[C@H](O)C(CO)(CO)C5CC[C@]43C)C2[C@@H]1O` (stereo not given in full), the Potency entry is “inactive”.

`NS(=O)(=O)c1ccc(N2CCN(CC[C@@H]3OCCc4ccccc43)CC2)cc1`: the Potency result was “inactive”.

In the case of `O=C(O)C1=CO[C@@H](O[C@@H]2O[C@H](CO)[C@@H](O)[C@H](O)[C@H]2O)[C@@H]2C(CO)=CC[C@H]12`, the Potency entry was “inactive”. Same read-out and setting: then `NCC1CCN(c2nccc(-c3ccc4ccccc4c3)n2)CC1`, with “inactive”.

As for `C[N+](C)(CCCCCC[N+](C)(C)C1c2ccccc2-c2ccccc21)C1c2ccccc2-c2ccccc21`, the Potency entry is “inactive”. On the same count and under the same terms, then `N#Cc1ccc(COC[C@H]2O[C@@H](n3c(NCc4ccc(Cl)c(Cl)c4)nc4c(N)ncnc43)[C@H](O)[C@@H]2O)cc1`, with “inactive”; and `COc1cc(C[C@@H]2NCCc3cc(O)c(O)cc32)cc(OC)c1OC`, with “inactive”.
